The campaign covered roughly 39,000 compounds. About 3,300 (8.5%) were called active. For the sample, actives were picked, then their nearest neighbours and some compounds at random.
test system: HepG2; experiment: cytotoxicity call (relative viability < 0.9); conditions: 10 µM

Row | Structure (SMILES) | cytotoxicity call
1 | NCc1ccc(C(=O)N2CCCCC2)cc1 | inactive
2 | C[C@H](CO)N1C[C@H](C)[C@H](CN(C)C(=O)NC2CCCCC2)OCCCC[C@H](C)Oc2ccc(NC(=O)c3ccncc3)cc2C1=O | inactive
3 | COc1ccc(NC(=O)Nc2ccc3c(c2)C(=O)N([C@@H](C)CO)C[C@@H](C)[C@H](CN(C)CC2CCCCC2)OCCCC[C@H](C)O3)cc1 | inactive
4 | C[C@@H]1CN([C@H](C)CO)C(=O)Cc2cc(NC(=O)CCCCCC(=O)Nc3ccccc3N)ccc2O[C@@H]1CN(C)Cc1ccc(-c2ccccc2)cc1 | active
5 | C[C@@H]1CCCCO[C@@H](CN(C)Cc2ccc(C(=O)O)cc2)[C@H](C)CN([C@@H](C)CO)C(=O)c2cc(NC(=O)c3ccccc3)ccc2O1 | inactive
6 | COc1cc(NC(=O)c2cccc(-n3cc(NC(=O)Nc4cccc(C)c4)cn3)c2)cc(OC)c1OC | active
7 | COc1ccc([Si](C)(C)[C@H]2[C@H](CCO)O[C@@]3(C(=O)N(Cc4cccc(N(C=O)c5ccccc5)c4)c4ccccc43)[C@@H]2C)cc1 | active
8 | Cc1cc(C)c2ccc(Cl)nc2n1 | inactive
9 | Nc1ncnc(NC[C@H]2CCCO2)c1[N+](=O)[O-] | inactive
10 | C[C@@H]1CN([C@@H](C)CO)C(=O)c2cc(C#Cc3ccc(F)cc3)cnc2O[C@H]1CN(C)Cc1ccccn1 | inactive
11 | O=C(C[C@@H]1CC[C@@H]2[C@H](COC[C@@H](O)CN2S(=O)(=O)c2ccccc2)O1)N1CCc2ccccc2C1 | inactive
12 | C[C@@H]1CN([C@H](C)CO)C(=O)c2cc(NC(=O)Cc3cn(C)c4ccccc34)ccc2O[C@H]1CN(C)Cc1ccc(Oc2ccccc2)cc1 | inactive
13 | C[C@@H]1CN([C@H](C)CO)C(=O)c2cccc(NS(=O)(=O)c3cccs3)c2O[C@H]1CN(C)S(=O)(=O)c1ccccc1 | inactive
14 | C[C@@H]1CN([C@@H](C)CO)C(=O)CCCn2nncc2CO[C@@H]1CN(C)C(=O)Nc1ccc(N2CCCCC2)cc1 | inactive
15 | O=C(C[C@H]1C[C@@H]2c3cc(NC(=O)c4ccc5c(c4)OCO5)ccc3O[C@@H]2[C@@H](CO)O1)NCc1ccc(Oc2ccccc2)cc1 | active
16 | C[C@H](CO)N1C[C@H](C)[C@@H](CN(C)Cc2ccc(C(=O)Nc3ccccc3N)cc2)OCCCC[C@H](C)Oc2ccc(N(C)C)cc2C1=O | inactive
17 | C[C@H](CO)N1C[C@H](C)[C@@H](CN(C)Cc2ccc(Cl)c(Cl)c2)OCCCC[C@H](C)Oc2ccc(NC(=O)NC3CCCCC3)cc2C1=O | active
18 | Cc1noc(C)c1S(=O)(=O)Nc1ccc2c(c1)CC(=O)N([C@H](C)CO)C[C@H](C)[C@H](CN(C)S(=O)(=O)c1ccccc1)O2 | inactive
19 | NC(=O)c1cccnc1N1CCN(C(=O)[C@@H]2CC(=O)N(C3CC3)C2)CC1 | inactive
20 | c1ncc(CC2CCNCC2)[nH]1 | inactive
21 | C[C@H](CO)N1C[C@H](C)[C@H](CN(C)Cc2ccc3c(c2)OCO3)Oc2ccc(NS(=O)(=O)c3cn(C)cn3)cc2CC1=O | inactive
22 | O=C(NCc1ccccc1)C1=C[C@H](c2ccc(Br)cc2)C[C@H](OCc2ccc(CO)cc2)O1 | inactive

From the antibiotic and cytotoxicity screens of Wong et al. (2023)
